Assay [1] can be described thus: ATG_PBREM_CIS: Attagene CIS-FACTORIAL HepG2 Assay for human Phenobarbital-responsive Enhancer Module (PBREM) (AID 2282955). The note with it: HepG2 PBREM cis-reporter, Attagene multiplexed transcription; actives raise or lower the signal. Put shortly:
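Cells were transfected with cis-element reporter units and treated for 24 h, after which RNA was extracted and reporter transcripts measured by RT-PCR and capillary electrophoresis.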

For assay [2], the target named is Paired box protein Pax-6 (Homo sapiens) (UniProt P26367). The assay is described as follows: ATG_Pax6_CIS: Attagene CIS-FACTORIAL HepG2 Assay for human Paired Box 6 (PAX6) (AID 2282956). The note with it: HepG2 CIS-FACTORIAL PAX6 reporter transcription, RNA readout; actives raise or lower the signal. Put shortly: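 DMSO-referenced bidirectional fits of reporter mRNA fluorescence; HepG2 with transient cis-promoter MRTUs, 24 h post-dose, RT-PCR plus capillary electrophoresis detection.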

A short description of assay [3]: ATG_PXRE_CIS: Attagene CIS-FACTORIAL HepG2 Assay for human Pregnane X Receptor Element (PXRE) (AID 2282957). Conditions: HepG2 Attagene CIS-FACTORIAL PXRE reporter, mRNA; actives raise or lower the signal. In a few lines:
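After a 24 h chemical incubation, total RNA from transfected HepG2 cells was reverse-transcribed and reporter cDNA amplified, FAM-labeled, HpaI-digested and sized by capillary electrophoresis. DMSO served as baseline for bidirectional curve fitting.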

Assay [4] is described as follows: ATG_PPRE_CIS: Attagene CIS-FACTORIAL HepG2 Assay for human Peroxisome Proliferator-activated Response Element (PPRE) (AID 2282958). The note with it: HepG2 PPRE cis-element reporter, Attagene transcription factor profiling; actives raise or lower the signal. In a few lines: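 In this cell-based multiplex, a PPRE cis element drives a reporter sequence in transiently transfected HepG2 cells. Following 24 h treatment, labeled cDNA amplicons are sized and quantified by capillary electrophoresis, with DMSO defining baseline.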

A short description of assay [5]: ATG_Sox_CIS: Attagene CIS-FACTORIAL HepG2 Assay for human SRY-box transcription factor (SOX) (AID 2282960). Conditions: HepG2 Attagene cis-factorial SOX reporter, mRNA; actives raise or lower the signal. Put shortly:
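Measures mRNA induction of a SOX1-associated reporter in HepG2 after 24 h dosing. Fluorescently labelled RT-PCR fragments are separated by capillary electrophoresis, and gain or loss relative to DMSO control is fitted.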

Assay [6] deals with Transcription factor Sp1 (Homo sapiens) (UniProt P08047). The assay is described as follows: ATG_Sp1_CIS: Attagene CIS-FACTORIAL HepG2 Assay for human Specificity Protein 1 (Sp1) (AID 2282961). The note with it: HepG2 Sp1 cis-reporter transcription, actives raise or lower the signal. In a few lines:
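Cells: HepG2, transiently transfected with cis-regulated multiplexed reporters. Exposure: 24 h. Detection: reporter transcripts amplified, fluorescently labeled, restriction-digested and sized by capillary electrophoresis. Analysis: bidirectional fit relative to DMSO.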

Assay [7] is described as follows: ATG_SREBP_CIS: Attagene CIS-FACTORIAL HepG2 Assay for human Sterol Regulatory Element Binding (SREBP) (AID 2282962). The note with it: HepG2 Attagene cis-factorial SREBP reporter, mRNA; actives raise or lower the signal. Put shortly:
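In this cis-format assay, HepG2 liver cells express reporters controlled by promoter elements responsive to native transcription factors. Exposure lasts 24 h; reporter mRNA fluorescence from capillary electrophoresis gives the signal, fitted bidirectionally against DMSO.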

Assay [8] deals with Signal transducer and activator of transcription 3 (Homo sapiens) (UniProt P40763). The assay is described as follows: ATG_STAT3_CIS: Attagene CIS-FACTORIAL HepG2 Assay for human Signal Transducer and Activator of Transcription 3 (STAT3) (AID 2282963). Conditions: HepG2, Attagene cis-factorial STAT3 reporter transcription; actives raise or lower the signal. In a few lines: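 Readout: fluorescent reporter mRNA fragments resolved by capillary electrophoresis. Setup: HepG2 transfected with MRTUs reporting endogenous transcription-factor activity, dosed 24 h. Gain or loss of signal fitted bidirectionally against DMSO control.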

Assay [9] can be described thus: ATG_TA_CIS: Attagene CIS-FACTORIAL HepG2 Assay for human TA Basal Promoter (AID 2282964). The note with it: HepG2 Attagene CIS-factorial TA basal promoter reporter; actives raise or lower the signal. In a few lines:
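Read-out: fluorescent reporter-transcript fragments resolved by capillary electrophoresis after RT-PCR and HpaI digestion. Source: HepG2 cells carrying transiently transfected multi-reporter cis constructs, treated 24 h. Endpoint fitted bidirectionally relative to DMSO.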

The nature of assay [10]: ATG_TCF_b_cat_CIS: Attagene CIS-FACTORIAL HepG2 Assay for human T-Cell-Factor with beta-catenin (TCF/b-cat) (AID 2282965). Conditions: HepG2 TCF/beta-catenin cis-reporter transcription, actives raise or lower the signal. In a few lines:
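HepG2, transient MRTU transfection, cis-element-driven reporters (endogenous TFs). 24 h compound exposure. Readout: reporter mRNA by RT-PCR + 6-FAM primer extension, HpaI digest, capillary electrophoresis. Gain/loss fit vs DMSO baseline.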

The nature of assay [11]: ATG_TAL_CIS: Attagene CIS-FACTORIAL HepG2 Assay for human TAL Basal Promoter (AID 2282966).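 Note: background control endpoint measuring basal TAL promoter reporter mRNA not a specific factor.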 The note with it: HepG2 Attagene cis-factorial TAL promoter reporter; actives raise or lower the signal. Put shortly: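 Basal-promoter background-control endpoint from a multiplexed HepG2 reporter panel. Cells were exposed 24 h, then reporter mRNA was read by RT-PCR/CE fluorescence and fitted in both directions relative to DMSO.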

Assay [12] can be described thus: ATG_TGFb_CIS: Attagene CIS-FACTORIAL HepG2 Assay for human Transforming Growth Factor (TGF) (AID 2282967). The note with it: HepG2 Attagene CIS TGFb reporter, mRNA transcription; actives raise or lower the signal. In a few lines:
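Transient MRTU transfection of HepG2 (FuGene 6). Dose 24 h. TriZol RNA, oligo(dT) RT, PCR, 6-FAM primer extension, HpaI cut, CE. Bidirectional fit, DMSO = baseline.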

For assay [13], the target named is Nuclear receptor subfamily 1 group I member 3 (Homo sapiens) (UniProt Q14994). The assay is described as follows: ATG_CAR_TRANS: Attagene TRANS-FACTORIAL HepG2 Assay for human Constitutive Androstane Receptor (CAR) (AID 2282969; active = hit-call score of the fitted dose curve at least 0.9, where 1 is the maximum;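 note: activators raise reporter mRNA above DMSO so AC50 marks induction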). The note with it: HepG2 Attagene TRANS-FACTORIAL CAR reporter. Put shortly: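 Transiently transfected HepG2, multiplex TRANS reporters (CAR-Gal4 chimera driving GAL4-UAS reporter). 24 h dosing. Readout: reporter transcript by RT-PCR + capillary electrophoresis, fluorescence intensity; positive direction vs DMSO.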

The target of assay [14] is Estrogen receptor (Homo sapiens) (UniProt P03372). The assay is described as follows: ATG_ERa_TRANS: Attagene TRANS-FACTORIAL HepG2 Assay for human Estrogen Receptor alpha (ERa) (AID 2282970; active = hit-call score of the fitted dose curve at least 0.9, where 1 is the maximum). The note with it: HepG2 Attagene TRANS ERa GAL4 reporter, mRNA. Put shortly:
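Gal4-fusion ERa transactivation, measured as reporter transcript level in transiently transfected HepG2 cells. Exposure 24 h; RT-PCR plus capillary electrophoresis with fluorescence detection.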

A short description of assay [15]: ATG_RORE_CIS: Attagene CIS-FACTORIAL HepG2 Assay for human RAR-related Orphan Receptor Element (RORE) (AID 2282959). The note with it: HepG2 Attagene cis-factorial RORE reporter, mRNA; actives raise or lower the signal. Put shortly:
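Endogenous factor activity at a cis response element is read as reporter transcript levels in HepG2 cells, 24 h post-dose. Transcripts are quantified by RT-PCR with capillary electrophoresis, and data fitted in both directions against DMSO.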

A short description of assay [16]: ATG_M_19_TRANS: Attagene TRANS-FACTORIAL HepG2 Assay for M19 Transcription Factor (Internal Marker) (AID 2282974; active = hit-call score of the fitted dose curve at least 0.9, where 1 is the maximum). The note with it: HepG2 Attagene TRANS-FACTORIAL M19 internal marker reporter. In a few lines:
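Reporter mRNA induction was measured in transfected HepG2 cells 24 h after dosing. Endpoint fitted upward relative to DMSO and serves as a background control within the multiplexed TRANS panel.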

Assay [17] is described as follows: ATG_VDRE_CIS: Attagene CIS-FACTORIAL HepG2 Assay for human Vitamin D Receptor Element (VDRE) (AID 2282968). The note with it: HepG2 VDRE cis-reporter transcription, actives raise or lower the signal. Put shortly:
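Transient MRTU transfection of HepG2, 24 h compound exposure. Readout: reporter transcripts via RT-PCR and capillary electrophoresis, fluorescence. Bidirectional fit vs DMSO.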

Assay [18] has as its target X-box-binding protein 1 (Homo sapiens) (UniProt P17861). The assay is described as follows: ATG_Xbp1_CIS: Attagene CIS-FACTORIAL HepG2 Assay for human X-box Binding Protein 1 (XBP1) (AID 2282972). Conditions: HepG2 XBP1 cis-element reporter, Attagene multiplex; actives raise or lower the signal. In a few lines: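 Changes in reporter transcript abundance, read by RT-PCR and capillary electrophoresis, reflect endogenous transcription factor activity. Transfected HepG2 cells received compound for 24 hours; DMSO defined baseline for bidirectional analysis.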

Assay [19] is described as follows: ATG_GAL4_TRANS: Attagene TRANS-FACTORIAL HepG2 Assay for GAL4 (Internal Marker) (AID 2282976; active = hit-call score of the fitted dose curve at least 0.9, where 1 is the maximum). The note with it: HepG2 Attagene TRANS GAL4 internal marker reporter. Put shortly:
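Background-control readout: GAL4-UAS reporter transcript in transiently transfected HepG2 cells after 24 h compound exposure. Measured by RT-PCR, 6-FAM primer extension, HpaI digest and capillary electrophoresis; gain-of-signal fit versus DMSO.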

As usually defined, the AC50 is the concentration giving half of the maximal activity seen.

Inconclusive results are not listed. Active and inactive are the calls of the source. Rule for the calls, unless noted: active = hit-call score of the fitted dose curve at least 0.9, where 1 is the maximum; inactive = score below 0.9.

Paired box protein Pax-6 (Homo sapiens), sequence (P26367 whole entry, looked up): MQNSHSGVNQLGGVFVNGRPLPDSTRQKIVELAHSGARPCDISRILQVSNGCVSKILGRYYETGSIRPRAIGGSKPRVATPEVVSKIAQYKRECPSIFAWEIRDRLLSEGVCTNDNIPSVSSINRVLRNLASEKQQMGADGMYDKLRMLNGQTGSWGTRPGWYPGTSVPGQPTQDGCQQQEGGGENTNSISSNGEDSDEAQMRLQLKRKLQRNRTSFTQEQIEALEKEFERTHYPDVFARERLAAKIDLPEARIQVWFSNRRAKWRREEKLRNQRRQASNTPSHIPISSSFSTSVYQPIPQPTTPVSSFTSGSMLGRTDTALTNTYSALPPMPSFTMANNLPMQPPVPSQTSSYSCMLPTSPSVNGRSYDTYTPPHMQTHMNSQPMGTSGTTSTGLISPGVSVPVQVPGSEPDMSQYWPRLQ
Nuclear receptor subfamily 1 group I member 3 (Homo sapiens), sequence (Q14994 whole entry, looked up, the tested form may be a part): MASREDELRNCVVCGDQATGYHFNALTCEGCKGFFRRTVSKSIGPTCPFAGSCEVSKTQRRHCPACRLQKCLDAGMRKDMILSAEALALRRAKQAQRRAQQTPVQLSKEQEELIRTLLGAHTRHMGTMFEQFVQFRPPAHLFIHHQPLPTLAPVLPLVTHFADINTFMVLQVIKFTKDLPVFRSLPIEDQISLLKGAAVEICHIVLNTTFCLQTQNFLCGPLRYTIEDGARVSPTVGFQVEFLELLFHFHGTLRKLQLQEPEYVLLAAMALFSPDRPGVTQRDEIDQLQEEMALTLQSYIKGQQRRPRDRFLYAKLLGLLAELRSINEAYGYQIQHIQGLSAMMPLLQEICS
Transcription factor Sp1 (Homo sapiens), sequence (P08047 whole entry, looked up): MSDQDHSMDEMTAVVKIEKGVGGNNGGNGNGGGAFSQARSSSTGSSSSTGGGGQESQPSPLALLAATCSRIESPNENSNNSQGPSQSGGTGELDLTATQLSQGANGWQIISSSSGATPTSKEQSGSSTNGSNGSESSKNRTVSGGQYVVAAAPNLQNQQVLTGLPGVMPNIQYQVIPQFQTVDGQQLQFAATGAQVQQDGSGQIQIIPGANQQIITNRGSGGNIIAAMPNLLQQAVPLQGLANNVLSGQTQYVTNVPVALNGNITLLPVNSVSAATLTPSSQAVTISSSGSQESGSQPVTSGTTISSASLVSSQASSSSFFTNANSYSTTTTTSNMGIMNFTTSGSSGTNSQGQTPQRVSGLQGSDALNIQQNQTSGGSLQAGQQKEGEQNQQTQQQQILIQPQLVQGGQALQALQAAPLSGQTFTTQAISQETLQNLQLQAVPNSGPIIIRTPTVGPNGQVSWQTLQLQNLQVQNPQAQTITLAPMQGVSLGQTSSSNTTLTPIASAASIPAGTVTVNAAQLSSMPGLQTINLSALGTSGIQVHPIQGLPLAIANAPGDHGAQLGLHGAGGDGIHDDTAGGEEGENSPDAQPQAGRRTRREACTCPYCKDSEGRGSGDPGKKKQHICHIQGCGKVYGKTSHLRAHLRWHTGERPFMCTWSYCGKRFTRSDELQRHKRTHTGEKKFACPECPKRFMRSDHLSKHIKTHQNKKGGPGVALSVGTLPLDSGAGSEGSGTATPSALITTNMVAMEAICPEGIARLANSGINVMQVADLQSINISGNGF
Signal transducer and activator of transcription 3 (Homo sapiens), sequence (P40763 whole entry, looked up, the tested form may be a part): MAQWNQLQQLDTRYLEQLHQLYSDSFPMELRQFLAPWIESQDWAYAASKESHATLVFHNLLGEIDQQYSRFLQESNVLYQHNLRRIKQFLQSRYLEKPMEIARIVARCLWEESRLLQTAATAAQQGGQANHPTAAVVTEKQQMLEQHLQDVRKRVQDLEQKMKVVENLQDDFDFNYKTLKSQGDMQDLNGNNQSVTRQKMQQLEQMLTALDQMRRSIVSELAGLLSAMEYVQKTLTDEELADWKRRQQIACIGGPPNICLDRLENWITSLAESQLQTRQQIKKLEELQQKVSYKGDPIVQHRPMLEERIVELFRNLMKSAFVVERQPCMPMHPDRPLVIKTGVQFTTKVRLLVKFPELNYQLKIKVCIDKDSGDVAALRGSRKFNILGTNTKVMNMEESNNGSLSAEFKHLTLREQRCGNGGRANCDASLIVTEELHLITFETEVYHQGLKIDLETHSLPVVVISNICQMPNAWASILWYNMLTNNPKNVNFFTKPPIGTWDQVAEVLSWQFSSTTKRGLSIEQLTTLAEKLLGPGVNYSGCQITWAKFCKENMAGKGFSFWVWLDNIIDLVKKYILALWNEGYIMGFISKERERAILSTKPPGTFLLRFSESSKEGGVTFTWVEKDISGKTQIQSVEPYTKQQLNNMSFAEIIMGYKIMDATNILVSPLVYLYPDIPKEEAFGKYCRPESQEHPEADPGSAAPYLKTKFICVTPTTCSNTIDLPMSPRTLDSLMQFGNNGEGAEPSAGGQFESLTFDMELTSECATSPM
Estrogen receptor (Homo sapiens), sequence (P03372 whole entry, looked up, the tested form may be a part): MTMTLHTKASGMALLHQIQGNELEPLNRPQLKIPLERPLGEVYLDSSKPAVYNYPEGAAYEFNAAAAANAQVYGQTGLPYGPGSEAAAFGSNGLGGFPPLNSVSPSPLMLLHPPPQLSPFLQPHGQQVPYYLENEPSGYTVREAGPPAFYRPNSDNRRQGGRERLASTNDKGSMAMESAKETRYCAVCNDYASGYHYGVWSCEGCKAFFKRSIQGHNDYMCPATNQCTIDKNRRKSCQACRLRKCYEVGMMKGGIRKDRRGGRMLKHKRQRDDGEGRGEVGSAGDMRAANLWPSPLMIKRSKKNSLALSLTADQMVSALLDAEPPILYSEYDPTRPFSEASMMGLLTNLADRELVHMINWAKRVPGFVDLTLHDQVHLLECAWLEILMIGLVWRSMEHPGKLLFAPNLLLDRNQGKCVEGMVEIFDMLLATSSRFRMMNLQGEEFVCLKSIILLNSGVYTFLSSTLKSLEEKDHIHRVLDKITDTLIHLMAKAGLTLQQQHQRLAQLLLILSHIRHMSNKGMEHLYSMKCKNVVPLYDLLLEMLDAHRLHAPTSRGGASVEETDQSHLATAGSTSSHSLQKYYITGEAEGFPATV
X-box-binding protein 1 (Homo sapiens), sequence (P17861 whole entry, looked up): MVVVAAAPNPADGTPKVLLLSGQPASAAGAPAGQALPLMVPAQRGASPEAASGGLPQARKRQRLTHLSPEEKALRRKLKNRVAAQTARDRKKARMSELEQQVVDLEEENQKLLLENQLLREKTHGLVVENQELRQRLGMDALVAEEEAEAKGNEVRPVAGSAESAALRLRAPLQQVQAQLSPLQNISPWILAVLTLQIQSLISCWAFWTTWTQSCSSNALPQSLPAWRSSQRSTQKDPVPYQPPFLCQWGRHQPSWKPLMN

`c1ccc(Nc2cccc3ccccc23)cc1`: the result in assay [1], in [4], in assay [8], in assay [9], in [11] and in assay [12] was inactive. For the same molecule, the result in assay [13] was inactive. Besides, the AC50 in assay [2] is 33.4 µM (active); in assay [3], 8.67 µM (active); in [5], 48.1 µM (active); in assay [6] it was 47.1 µM (active); in assay [7], 60.4 µM (active); in assay [10], 50.8 µM (active). For the same molecule, the AC50 in assay [14] was 2.75 µM (active).

Turning to `COC(=O)c1ccc(C(=O)OC)c(C(=O)OC)c1`, the outcome in [1], in assay [2], in assay [3], in assay [4], in [15] and in assay [6] was inactive. In addition, the molecule was classed as inactive in [7], in assay [8], in [9], in [10], in assay [11] and in assay [12]. Moreover, the molecule was called inactive in assay [13], in [14] and in assay [16].

`COc1cc(C)ccc1O`: the result in assay [1], in [2], in assay [3], in assay [4], in assay [15] and in [6] was inactive. The result in assay [7], in assay [8], in assay [9], in assay [10], in assay [11] and in [12] was inactive. The call in assay [17], in [14], in [18] and in [19] was inactive.

`C=CCOC(=O)c1ccc(C(=O)OCC=C)c(C(=O)OCC=C)c1`: the result in assay [1], in assay [2], in assay [5], in [6], in assay [7] and in assay [8] was inactive. Also, the result in [9], in [10], in [11], in assay [12], in [13] and in [14] was inactive. Further, the molecule was classed as inactive in [18] and in assay [16]. Further, the AC50 is 21 µM (active) in [3], 14.8 µM (active) in assay [4] and 41.6 µM (active) in [17].

For the origin of these results see PubChem BioAssay (EPA / NIEHS).
